Source: the supplement of paper PMC10338343
± gives the standard deviation. In all, about 8,200 sequences were measured (“pre-steady-state target cleavage rate”: median about 0.024, highest 2% from about 1.3 on). For the sample, the highest values were picked, then their nearest neighbours and some sequences at random.

Tested on: MIWI (PIWIL1) piRISC loaded with L1MC piRNA (30 nt)
Assay: pre-steady-state target cleavage rate (min^-1); MIWI and MILI are mouse PIWI proteins and EfPiwi is from a freshwater sponge; tags in brackets are library labels; higher = faster piRNA-guided slicing of the target
Details: guide: L1MC piRNA 5'p-UAACUAAAUACUAUGCAAGCUGUAGGUCCU
Outline: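 Cleave-'n-Seq used a transcribed, DNA-blocked target RNA library at 0.1 nM and active affinity-purified piRISC with one synthetic guide at 1 nM, with or without 500 nM GTSF1 partner protein, in HEPES–potassium acetate buffer at 33 °C for 0–8 or 0–960 min. Uncleaved targets were sequenced and normalised to depth and to weakly complementary targets, and three trials were pooled with k3 capped at 0.0001 min^-1. The pre-steady-state cleavage rate was estimated by a burst-and-steady-state fit.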

[1] = auxiliary factor: 500 nM mouse GTSF1
[2] = auxiliary factor: none (no GTSF1)

| Sequence | pre-steady-state target cleavage rate [1] | pre-steady-state target cleavage rate [2] |
| --- | --- | --- |
| AGGACCUACUGCUUGCAUAGUAUUUAGAUA | 0.471 ± 0.048 | 0.0411 ± 0.0086 |
| ACGACCUACAGCUUGCAUAGUAUUUAGUUA | 1.56 ± 0.064 | 0.0997 ± 0.017 |
| UGGAGCUACAGCUUGCAUAGUAUUUUGUUA | 0.992 ± 0.05 | 0.0525 ± 0.0077 |
| UCGACCUACACCUUGCAUAGAAUUUAGUUA | 0.395 ± 0.07 | 0.0128 ± 0.0024 |
| AGGACCUUCAGCUUGCUUAGUAUUUAGUUA | 1.44 ± 0.055 | 0.0546 ± 0.01 |
| UCGACCUACAUCUUGCAUAGUAUUUAGUUA | 1.61 ± 0.043 | 0.077 ± 0.014 |
| ACCACCUACAGCUUGCAUAGUAUUUAGUUA | 1.16 ± 0.056 | 0.0927 ± 0.017 |
| UGGACCUACACGCUUGCAUAGUAUUUAGUUA | 1.06 ± 0.06 | 0.0641 ± 0.013 |
| UCGACCUACAGCUUGCUUAGUAUUUAGUUA | 1.66 ± 0.074 | 0.0474 ± 0.01 |
| UCGACCUCCAGCUUGCAUAGUAUUUAGUUA | 1.17 ± 0.06 | 0.0635 ± 0.0099 |
| UGCACCUACAGCUUGCAUUGUAUUUAGUUA | 0.808 ± 0.057 | 0.0286 ± 0.0068 |
| UCCUGCAACAGCUUGCAUAGAAUUUAGUUA | 0.492 ± 0.048 | 0.0261 ± 0.0079 |
| AGGACCUACAGCUUGCGAUAGUAUUUAGUUA | 0.108 ± 0.026 | – |
| UCGUCCUUCAGCUUGCAUAGUAUUUAGUUA | 1.41 ± 0.038 | 0.0596 ± 0.01 |
| UCCUGCUACAGCUUGCAUAGAAUUUACAAA | 0.309 ± 0.065 | – |
| UCCUCCUACAGCUUGUAUAGUAUUUAGUUA | 1.38 ± 0.042 | 0.0427 ± 0.008 |
| UCGUCCAACAGCUUGCAUAGUAUUUAGUUA | 1.4 ± 0.044 | 0.0771 ± 0.014 |
| UGGACCUACAGCUUGCAUAGUUAUUACAAA | 0.0207 ± 0.0062 | – |
| UCGACCUACAGUCUUGCAUAGUAUUUAGUUA | 1.16 ± 0.063 | 0.0611 ± 0.012 |
| UGGACCUACACCUUGGAUAGUAUUUAGUUA | 0.815 ± 0.069 | 0.0418 ± 0.0063 |
| UCGACCUACAGCUUGCAUUGUAUUUACUUA | 0.49 ± 0.028 | 0.0226 ± 0.0052 |
| UGGACCUACACCUUGCUUAGUAUUUAGUUA | 1.1 ± 0.062 | 0.0262 ± 0.0061 |

| Sequence | pre-steady-state target cleavage rate [1] | pre-steady-state target cleavage rate [2] |
| --- | --- | --- |
| UCGAGCUACAGCUUGGAUAGUAUUUAGUUA | 1.11 ± 0.086 | 0.0477 ± 0.0076 |
| UCCACCUACAGCUUGCAUGGUAUUUAGUUA | 1.3 ± 0.061 | 0.0488 ± 0.01 |
| UCCUGGAACAGCUUGCAGUAGUAUUUAGUUA | 0.00503 ± 0.0043 | – |
| UCCUGGUACUGCUUGCAAAGUAUUUAGUUA | 0.46 ± 0.036 | 0.0221 ± 0.0052 |
| AGGACCUACAGGUUGCAAAGUAUUUAGUUA | 1.21 ± 0.045 | 0.0226 ± 0.0041 |
| AGGACCUACAGGUUGGAUAGUAUUUAGUUA | 1.24 ± 0.079 | 0.0408 ± 0.0067 |
| AGUGACCUACAGCUUGCAUAGUAUUUAGUUA | 1.38 ± 0.056 | 0.0885 ± 0.015 |
| UCCAGGAACAGCUUGCAUAGUAUUUAGUAA | 0.57 ± 0.047 | 0.0391 ± 0.0081 |
| UCCUGGAUGUCGAUGCAUAGUAUUUAGUGA | 0.0103 ± 0.0037 | – |
| UCCACCUACUGCUUGCAAAGUAUUUAGUUA | 0.623 ± 0.025 | 0.0305 ± 0.0052 |
| UCCUCCUAGCAGCUUGCAUAGUAUUUAGUUA | 1.12 ± 0.046 | 0.0448 ± 0.0093 |
| UGGACCUACAGCUUGCAUAGUAUAUAGUAA | 0.356 ± 0.038 | 0.012 ± 0.0037 |
| UCGACCUACAGCUUGGUUAGUAUUUACAAA | 0.0826 ± 0.02 | – |
| AGGAGCUACAGGUUGCAUAGUAUUUAGUUA | 1.17 ± 0.075 | 0.0502 ± 0.0084 |
| UGGACGAACAGCUUGCAUAGUAUUUAGUUA | 1.17 ± 0.036 | 0.0856 ± 0.015 |
| UCCUGGAUGAGCUUGCAUAGUAAUUAGAAA | 0.0194 ± 0.0086 | – |
| UCCACCUACAGCUUGCAUAGUAUCUUAGUUA | 0.709 ± 0.057 | 0.0225 ± 0.005 |
| UCCUGGUACAGCUUGCAUAGUAAAUUCAAA | 0.00975 ± 0.0053 | – |
| UGCUCCUACAGCUUGCAUAGUAUUUAGUUA | 1.33 ± 0.047 | 0.0726 ± 0.012 |
| UCCUGGAUCAGCUUGUAUAGUAUUUAGUUA | 1.64 ± 0.1 | 0.0468 ± 0.012 |
| UCGAGCUACAGCUUGCAUAGUAUUUAGAAA | 0.407 ± 0.039 | 0.0061 ± 0.0023 |
| UGGACCUUCAGCUUGCAUAGUAUUUAGUAA | 1.07 ± 0.064 | 0.0524 ± 0.011 |

| Sequence | pre-steady-state target cleavage rate [1] | pre-steady-state target cleavage rate [2] |
| --- | --- | --- |
| UCGACCUACAGCUUCGAUAGUAUUUAGUUA | 0.911 ± 0.058 | 0.00251 ± 0.0018 |
| UCCUGGAAGAGCUUGCUUAGUAUUUAGUUA | 0.761 ± 0.051 | 0.0227 ± 0.0089 |
| UCGACCUACAGCUACCAUAGUAUUUAGUAA | 0.355 ± 0.037 | – |
| UCGACCUACAGCUUGCAUAGUAUUAUAGUUA | 1.32 ± 0.076 | 0.0387 ± 0.007 |
| UCGACCUACAGCUUGCGUAGUAUUUAGUUA | 1.86 ± 0.066 | 0.0695 ± 0.018 |
| UCAACCUACAGCUUGCAUAGUAUUUAGUUA | 1.43 ± 0.04 | 0.0646 ± 0.011 |
| UCGACCUACAGCGUGCAUAGUAUUUAGUUA | 1.73 ± 0.072 | 0.0576 ± 0.0085 |
| AGGAGGUACAGCUUGCAUAGUAUUUAGUUA | 1.5 ± 0.072 | 0.0721 ± 0.011 |
| UCGACCUACUGCUUGCAUAGUAUUUAGAUA | 0.273 ± 0.023 | 0.0197 ± 0.0035 |
| UCCUGGAUCAGCUUGCAUCGUAUUUAGUUA | 0.327 ± 0.02 | 0.032 ± 0.0077 |
| UCCAGCUACAGCUUGGAUAGUAUUUAGUUA | 1.31 ± 0.12 | 0.0456 ± 0.0069 |
| AGGACCUACAGCUUGCAUAGUAUAUUCAAA | 0.419 ± 0.072 | – |
| UCGUCCUACUGCUUGCAUAGUAUUUAGUUA | 1.14 ± 0.048 | 0.0572 ± 0.0094 |
| UGCACCUAGAGCUUGCAUAGUAUUUAGUUA | 1.2 ± 0.25 | 0.0155 ± 0.0045 |
| UCCUGGUUCAGCAUGCAUAGUAUUUAGUUA | 0.93 ± 0.036 | 0.0172 ± 0.0043 |
| UCCUGGUACAGCUUACAUAGUAUUUAGUUA | 0.749 ± 0.056 | 0.0246 ± 0.0048 |
| UGCUGCUACAGCUUGCAUAGUAUUUAGUAA | 0.875 ± 0.084 | 0.0204 ± 0.0041 |
| UCCUGCUACAGCUUGCAUUGUAUUAAGUUA | 0.502 ± 0.038 | 0.00942 ± 0.0021 |
| UCCUCCUACAGCUUACAUAGUAUUUAGUUA | 1.14 ± 0.031 | 0.0275 ± 0.0041 |
| UCCUCCUACAGCUUGCAUUGUAUUUACUUA | 0.388 ± 0.031 | 0.0162 ± 0.0032 |
